These results are taken from PubChem BioAssay AID2685 (National Center for Advancing Translational Sciences (NCATS), 2010).

Out of some 320,000 compounds screened, about 2,100 (0.66%) were called active. Another 53% or so got no clear call; they are omitted. Calls come from the whole dose curve; as a rule, active = well fitted inhibition curve with a large enough effect in the signal ratio, with a control signal flat (not every such curve was filed as active); inconclusive = small, poorly fitted or top-dose-only effect, or effect the other way, or a change in a side signal; inactive = flat fitted curve, though single readings scatter; the % refers to the signal ratio. This excerpt belongs to a sample that is enriched for actives.
Potency is the fitted concentration of half-maximal effect.

The assay in a line: qHTS Assay for Lipid Storage Modulators in Drosophila S3 Cells.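 For cell number change: cells counted by Cell Tracker Red CMTPX staining in the red channel.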 For lipid storage change, negative = inhibition: % is set by controls: 0 for no effect and ±100 for the full control effect. The note with it: BODIPY lipid droplet fluorescence, 18-24 h, cells fed with added oleic acid; cell number change: measured here: cell count max response; series mostly up to 46.1 µM. The essentials: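 Drosophila S3 cells got compounds at several concentrations plus oleic acid (400 uM solution). Laser-scanning cytometry with 488 nm excitation read lipid droplets at 500-530 nm and cells at 575-640 nm. Percent activity was relative to 20 uM Triacsin C.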
On to `COc1ccc(CNC(=O)COC(=O)c2cc3ccccc3o2)cc1`, for which the Potency result was “inactive”.
In the case of `COc1cccc(N2C(=NC(=O)CCc3ccccc3)SC3CS(=O)(=O)CC32)c1` (configuration not stated), the Potency entry is “inactive” and the cell number change stood at -7.96%.
On to `NC(=O)c1c(NC(=O)c2ccccc2)sc2c1CCC2`, for which the Potency result is “inactive” and the cell number change came to -24.3%.
The matching figures for `Cc1cc(C)c(OCC(=O)Nc2nc(-c3ccccn3)cs2)c(C)c1`: “inactive” and 1.77%.
Consider `COc1ccc(CCNC(=O)Cn2cccc2C(=O)c2ccccc2)c(OC)c1`, for which the Potency result was “inactive” and the cell number change worked out at 6.75%.
`CC(/C=N/NC(=O)c1nnn(-c2nonc2N)c1CN(C)C)=C\c1ccco1`: the Potency entry was “inactive” and the cell number change is -0.367%.
Consider `Cc1ccc(C(=O)C[n+]2cc(Br)cc(Br)c2)cc1[N+](=O)[O-]`, for which the Potency entry is “inactive” and the cell number change was found to be 11.3%.
The matching figures for `Cc1cc(-c2ccc(S(=O)(=O)N3CCN(c4ccc(F)cc4)CC3)s2)on1`: “inactive” and 5.9%.
In the case of `Cc1cccn2c(=O)nc(SCC(=O)NCc3ccccc3)nc12`, the cell number change amounted to 26.3% and the lipid storage change, negative = inhibition is 14.2% [at 0.0737 µM] (inactive).
For `OCC1(CCOc2ccccc2)CCN(Cc2ccccc2OC(F)F)CC1`, the Potency entry was “inactive” and the cell number change turned out to be 9.07%.
For `COc1cc(-c2nc(CCNC(=O)c3ccco3)cs2)cc(OC)c1OC` the same measures were 18.4 µM (active) and -3.07%.
The matching figures for `Cc1ccccc1C(=O)Nc1nnc(SCC(=O)NCc2ccco2)s1`: “inactive” and -7.23%.
Turning to `O=C(/C=C/c1cccc([N+](=O)[O-])c1)N1CCN(c2ccc(F)cc2)CC1`, the Potency is 20.6 µM (active) and the cell number change was 2.7%.
For `Cc1ccc(NC(=O)c2cccs2)cc1`, the Potency result is “inactive” and the cell number change came to 20.8%.
With `CCOC(=O)N1CCc2c(sc3nc(SC(C)C)n(N)c(=O)c23)C1`, the Potency entry was “inactive” and the cell number change came out at -1.6%.
For `COc1ccc(NC(=O)N2CCCC(C(=O)Nc3ccccc3OC)C2)cc1` (configuration not stated) the same measures were “inactive” and 0.427%.
With `O=C(CCCCC(=O)NCCc1ccccc1)NCCc1ccccc1`, the Potency result is “inactive” and the cell number change was found to be -15.5%.
The matching figures for `COc1cccc(NC(=O)COc2ccc(C(=O)N3CCN(C)CC3)cc2)c1`: “inactive” and 10.4%.
For the compound `Cc1cccc(-c2noc(CN(C(=O)C34CC5CC(CC(C5)C3)C4)C(C)C)n2)c1`, the Potency entry was “inactive” and the cell number change is 15.9%.
For `O=S(=O)(NCC(c1ccco1)N1CCN(c2ccccc2F)CC1)c1ccc2c(c1)OCCO2` (configuration not stated), the Potency is 23.1 µM (active).
On to `CC(=O)Nc1cccc(-c2nn[nH]n2)c1`, for which the Potency entry is “inactive” and the cell number change came to 9.02%.
As for `Cc1ccc(S(=O)(=O)N(C)c2ccc(C(=O)N3CCC(C(N)=O)CC3)cc2)cc1`, the Potency was 23.1 µM (active) and the cell number change was -5.24%.
On to `CCCN1C(=O)c2ccc(C(=O)NC3=NCCS3)cc2C1=O`, for which the Potency result is “inactive”.
As to `Cc1ccc2nc(/C(C#N)=C\c3ccc(Oc4ccc(C(F)(F)F)cc4[N+](=O)[O-])cc3)[nH]c2c1`, the Potency entry was “inactive” and the cell number change was 1.55%.
For `O=C(NCCCN1CCCCC1)C1CCN(c2ncnc3c2nc2n3CCCCC2)CC1`, the Potency result is “inactive” and the cell number change was 15.5%.
For the compound `Cc1cc(NC(=O)COc2ccc3oc4ccccc4c3c2)no1`, the Potency entry was “inactive” and the cell number change is -12.8%.
`Cc1ccc(C(NC(=O)C2CCCCC2)c2c(O)ccc3ccccc23)cc1` (configuration not stated): the Potency is 13 µM (active) and the cell number change was -26.6%.
`CCOC(=O)N1CCN(C(=O)CSc2nc(=O)n3cc(C)ccc3n2)CC1`: the Potency entry is “inactive”.
As to `CC(C)CC(NC(N)=O)C(=O)NCc1ccc(Cl)cc1` (configuration not stated), the Potency entry is “inactive” and the cell number change was found to be 6.23%.
For `O=C(CN1CCN(CC(=O)Nc2ccccn2)CC1)Nc1ccccn1` the same measures were 29.1 µM (active) and 1.87%.
For `CN(C)C(=O)c1cc(C(=O)c2ccccc2Br)c[nH]1` the same measures were “inactive” and 10.8%.
For `CCC1CCCCN1CCCNC(=O)CCC(=O)N1CCOc2ccccc21` (configuration not stated), the Potency result is “inactive” and the cell number change was found to be 10.7%.
For `CCOc1ccccc1NC(=O)CCNC(=O)c1ccco1` the same measures were “inactive” and -5.71%.
With `COc1ccc(NC(=O)CN2C(=O)NC3(CCCC3)C2=O)c(OC)c1`, the Potency entry is “inactive” and the cell number change is -7.62%.
Consider `O=C(CCCSc1ccc(Cl)cc1)Nc1cc(S(=O)(=O)N2CCOCC2)ccc1O`, for which the Potency entry was “inactive” and the cell number change was -18.8%.
Turning to `O=C(Cc1cccc(F)c1)N1CCCC(CO)(Cc2ccc(F)cc2F)C1` (configuration not stated), the Potency entry was “inactive” and the cell number change came out at 17.6%.
With `CC(C)C(=O)Nc1ccc(C(=O)N2CCN(C(=O)c3ccco3)CC2)cc1`, the Potency is 4.61 µM (active) and the cell number change is 6.86%.
As to `Cc1ccccc1-n1nc(C)c2cc(C(=O)N3CCN(S(=O)(=O)c4ccc(Cl)cc4)CC3)sc21`, the Potency result was “inactive” and the cell number change is -4.24%.
Regarding `COc1ccc2nc(/C=N/NC(=O)[C@H](CCSC)NC(=O)OC(C)(C)C)ccc2c1`, the Potency result was “inactive” and the cell number change amounted to 13.4%.
Regarding `Cc1cc(C)c(O)c(-c2cc(C(=O)Nc3cccnc3)[nH]n2)c1`, the Potency result is “inactive” and the cell number change was found to be -5.15%.
The matching figures for `CCSc1nnc(NC(=O)CSc2nnc(-c3c[nH]c4ccccc34)n2C)s1`: 2.06 µM (active) and -1.84%.
For `Cc1ccc(/C=N/NC(=O)c2nnn(-c3nonc3N)c2-c2ccccc2)o1` the same measures were “inactive” and 4.2%.
The matching figures for `COc1ccc(N=C2S/C(=C\c3ccco3)C(=O)N2CC(C)C)cc1`: “inactive” and -0.418%.
For the compound `Cc1nn(-c2ccccc2)c2[nH]c(=O)c(CNCCN3CCOCC3)cc12`, the Potency is 23.1 µM (active) and the cell number change was -6.25%.
Turning to `S=c1[nH]nc(CNc2cccc(Cl)c2)o1`, the Potency entry is “inactive” and the cell number change was 5.85%.
Take `Cc1cccc(NC(=O)CC2C(=O)NC3CCCCC3N2C(=O)c2ccccc2Cl)c1` (configuration not stated): the Potency result is “inactive” and the cell number change came to 7.35%.
For `N#Cc1cccc(S(=O)(=O)Nc2c(NC3CCCCC3)c3ccccc3oc2=O)c1` the same measures were “inactive” and -28.3%.
For `CCOC(=O)C1=NNC2C(=O)N(CC)C(=O)C12` (configuration not stated) the same measures were 13 µM (active) and 12.2%.
For `O=C(O)c1cccc2c1C(=O)c1ccc(-c3ccc(F)cc3F)cc1S2(=O)=O` the same measures were “inactive” and 1.93%.
Take `Cc1nc(NC2=NCN(CCCN3CCOCC3)CN2)nc2c(C)cccc12`: the Potency entry is “inactive”.
For the compound `O=C(CN1C(=O)NC2(CCCC2)C1=O)Nc1cc(S(=O)(=O)N2CCOCC2)ccc1OCC(F)(F)F`, the Potency entry was “inactive” and the cell number change is 18%.
For `CC(=O)Nc1ccc(NC2=CC(=O)c3ccccc3C2=O)cc1` the same measures were “inactive” and 4.49%.
For `COc1ccc(Cl)cc1NC(=O)CN1CCN(Cc2ccccc2)CC1` the same measures were “inactive” and 1.46%.
Regarding `CCN(CC)S(=O)(=O)c1ccc(S(=O)(=O)N2CCCC2)cc1`, the Potency result is “inactive” and the cell number change is 4.33%.
For `CCN1CCCC1CNCc1ccccc1OCc1ccc(F)cc1` (configuration not stated) the same measures were “inactive” and 13.4%.
As to `COc1ccc(NC(=O)c2ccc(C)cc2)c[n+]1[O-]`, the Potency result is “inactive” and the cell number change was 9.2%.
